Sampled rows, rich in hits. Any-hit rate of the full collection: about 3.1%.
NadD inh: blocks S. aureus nicotinate mononucleotide adenylyltransferase; 360,000 compounds, 0.78% hits; AID 602399; purified NadD enzyme, colorimetric absorbance read-out; inhibition, % at 20 µM; in the data active = inhibition above about 26%
ATG4B inh: inhibitors of human ATG4B cysteine protease. AID 504462. Q9Y4P1. 340,000 compounds, 0.51% hits. inhibition, % at 8.33 µM. ATG4B cleavage of LC3-PLA2, NBD-HPC fluorescence, 1 h; in the data active = inhibition above about 40%
Calb FLC: affects C. albicans growth with fluconazole; C. albicans CaCi-2 (fluconazole-resistant clinical isolate) + fluconazole, Alamar Blue growth, 48 h; growth inhibition, % (test concentration not listed); 300,000 compounds, 0.57% hits;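 active = growth inhibition above about 58% in most replicates, limit read from the data, passing the limit was not always enough; inconclusive = exactly half the replicates above a set limit; inactive = most replicates below a set limit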;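 also: all wells also contain fluconazole at 8 µg/ml as a sub-toxic cotreatment; 0% = median of DMSO wells and 100% = median of geldanamycin control wells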
FAS TE block: blocks the thioesterase domain of human fatty acid synthase; inhibition, % at 15 µM; 360,000 compounds, 0.67% hits; recombinant FAS-TE, OMFH fluorogenic substrate, fluorescence endpoint;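 active = compounds whose normalised, plate-corrected inhibition of enzyme fluorescence in the single-dose primary screen is 50% or more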;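 also: 0% = DMSO with enzyme and 100% = substrate without enzyme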
SUMO Mot1 rescue: SUMOylation pathway inhibition by Mot1-301 growth rescue; S. cerevisiae Mot1-301 growth rescue, ATP luminescence, 38.5C; percent above DMSO median, 100 means doubled; 320,000 compounds, 1% hits; growth rescue, % at 18.8 µM; AID 2716;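 active = every valid replicate shows activation above 250% relative to neutral control wells; inactive = the rest, any valid replicate at or below 250%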;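 also: OY570 slx delta 5 strain wells were the positive control but not used for scaling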
The depositor's hits bear a star; ? = inconclusive; nt = no result shown.

SMILES	NadD inh	ATG4B inh	Calb FLC	FAS TE block	SUMO Mot1 rescue
Cc1ccc(-c2nc(SC(C)C(=O)c3c(N)n(C)c(=O)n(C)c3=O)n[nH]2)cc1 (configuration not stated)	1.6	3.3	6.3	-1.1	-5.8
COc1ccc(C2Nc3ccccc3C(=O)N2NS(=O)(=O)c2ccccc2)cc1OC (configuration not stated)	-2.8	-2.7	31.7	0.6	4.8
BrC(=C\c1ccccc1)/C=N/n1cnnc1	-5.4	-0.3	86.2*	-5.7	nt
O=C(CCCCCNC(=S)Nc1ccccc1)C[N+](=O)[O-]	-0.3	5.5	-9.0	-14.5	-1.8
Cc1cc2oc(=O)cc(Cn3ncc(Cl)c(Cl)c3=O)c2cc1Cl	26.9*	-3.3	18.4	9.3	-15.9
CCC(C)N(C(=O)COC(=O)c1cc([N+](=O)[O-])ccc1N1CCOCC1)C1CCS(=O)(=O)C1 (configuration not stated)	1.5	-16.2	0.7	11.2	-9.0
CCOC(=O)C1CCN(C(=O)c2cc(S(=O)(=O)N3CCOCC3)c(Cl)cc2Cl)CC1	-2.7	-19.6	1.0	-6.5	285.2*
C=CCOC(=O)COc1ccc2c3c(c(=O)oc2c1)CCCC3	-12.6	nt	nt	12.3	nt
CSc1nnc(C)c(=O)n1COC(=O)c1ccc(S(=O)(=O)N2CCCC2)cc1	2.0	-3.7	-14.3	1.4	0.4
CC(C)c1ccc(/C=C(\NC(=O)c2ccccc2)C(=O)NCCCn2ccnc2)cc1	-3.7	-9.2	-2.6	-7.7	2.6
O=C1c2ccccc2NC(c2cn[nH]c2-c2ccc(Cl)cc2)N1O (configuration not stated)	-0.6	-4.7	90.6*	1.4	3.0
CN(C)c1ccc(NC(=O)C2C3C=CC(C3)C2C(=O)O)cc1 (configuration not stated)	0.0	11.0	91.7*	-3.0	-24.4
CN(C)S(=O)(=O)c1ccc(-c2csc(N/N=C/c3ccc(O)cc3)n2)cc1	37.9*	5.5	4.1	19.5	7.0
CCOC(=O)C(=NC1CCS(=O)(=O)C1)NNc1ccc(Br)cc1 (configuration not stated)	2.6	-1.3	112.2*	9.8	372.5*
COc1ccc(C(C)NC(=O)c2cccc([N+](=O)[O-])c2)cc1OC (configuration not stated)	0.0	4.4	-2.0	-4.8	2.9
CN1C(=O)/C(=C\C(=O)c2cccs2)c2ccccc21	-3.4	2.3	97.3*	-2.5	nt
COc1cc2cccc(OC)c(=O)c2c(OC)c1OC	1.4	-5.9	9.0	-6.6	757.2*
Nc1[nH]c(C(=O)c2ccccc2)c(-c2ccccc2Br)c1C(=O)NCCc1ccc(Cl)cc1Cl	17.2	nt	nt	9.6	nt
O=C(/C=C/c1cccc(Cl)c1)Nn1c(-c2cccs2)nc2ccccc2c1=O	14.1	5.6	26.1	47.9	7.0
O=[N+]([O-])c1ccc(N2CCN(Cc3ccc([N+](=O)[O-])o3)CC2)cc1	-3.0	-1.4	133.0*	0.2	235.7
CCOC(=O)c1c(NC(=O)CN2C(=O)NC(C)(c3ccccc3)C2=O)sc(C)c1C (configuration not stated)	5.7	-0.6	1.0	14.6	3.3
COC(=O)c1c(C(=O)OC)c(-c2ccc(Cl)c(Cl)c2)n2c1CCC2	-7.0	-8.6	111.4*	26.4	-1.3
Nc1cc(N2CCCC2)c(Cl)cc1[N+](=O)[O-]	-4.5	5.0	-2.4	13.7	307.5*
COc1ccc(NC(=S)N2CCN(C(=O)C3CCCO3)CC2)c(OC)c1 (configuration not stated)	-4.2	1.1	-9.1	-8.8	-7.4
CC(=O)Nc1ccc(S(=O)(=O)Nc2ccc(C(=O)NCC(=O)O)cc2)cc1	-6.6	-3.7	5.4	-1.9	348.9*
SMILES	NadD inh	ATG4B inh	Calb FLC	FAS TE block	SUMO Mot1 rescue
O=C(Nc1cc2c(cc1C(=O)O)OCCCO2)c1ccc(C(F)(F)F)cc1	-7.0	9.7	-2.4	1.3	-3.5
N#CCCN(Cc1cccnc1)C(=O)Nc1ccccc1	2.5	0.6	11.0	-9.8	3.4
C[C@@H]1CCCCO[C@H](CN(C)C(=O)Nc2ccc(F)cc2)[C@@H](C)CN([C@H](C)CO)C(=O)c2cc(N(C)C)ccc2O1	0.3	nt	nt	-7.5	nt
CN(C)c1ccc(/C=C/c2ccc3ccccc3[n+]2C)cc1	15.8	5.0	103.5*	-24.0	-1.3
CCC(=O)Nc1cccc(C2=NOC3(C2)C[C@@H](C(N)=O)N(C(=O)c2ccccc2C(=O)c2ccccc2)C3)c1 (some centres not stated)	8.0	-2.5	-3.2	-7.1	0.7
COCCNC(=O)CCCn1c(=O)c2ccccc2n(CC(=O)NCCC2=CCCCC2)c1=O	3.2	-7.2	-5.3	-8.7	nt
Cc1ccc(S(=O)(=O)Cc2cc(F)c([N+](=O)[O-])cc2[N+](=O)[O-])cc1	-0.1	7.2	2.3	17.2	50.2
O=C1CC(c2ccc(Cl)cc2)CC(O)=C1C=NCCO (configuration not stated)	-7.7	7.1	1.0	-2.7	-24.1
Cc1ccc(NN2C(=O)C=C(c3ccc(Cl)cc3)C2=O)cc1	15.9	3.2	-39.9	-6.7	571.6*
CCCc1cc(=O)oc2c(C)c(OCc3nn[nH]n3)ccc12	4.0	-0.8	-1.3	20.4	5.2
Cc1ccc(S(=O)(=O)N2CCCCC2CCNC(=O)C(=O)NCC2CCCO2)cc1 (configuration not stated)	-3.1	-4.1	-6.4	-5.6	3.8
CCOC(=O)c1ccc2c(c1)n(CC)c(/C=C/N(C)c1ccccc1)[n+]2CC	1.8	4.7	-9.0	-14.6	0.5
CCn1nnnc1NC(=O)c1cc(Cl)c(OC)c(Cl)c1	-1.6	-26.0	76.0*	-1.6	nt
O=C(CCl)N1c2ccccc2SCC1c1ccccc1 (configuration not stated)	4.6	5.6	81.8*	5.6	27.4
Cc1cc(/C=C2/SC(=S)N(c3cccc(Cl)c3)C2=O)c(C)n1-c1cccnc1	29.6*	-7.2	0.7	-2.0	1.4
Cc1[nH]n(-c2ccccc2)c(=O)c1C=Nc1ccc(S(=O)(=O)Nc2nccs2)cc1	18.1	-6.5	-9.6	-2.8	141.8
CCn1c(=O)cc(OCC(=O)N2CCN(C(=O)c3ccco3)CC2)c2ccccc21	-2.5	-2.3	?	-5.5	706.6*
O=C(Nc1ccccc1)c1ccc2nc(-c3ccco3)c(-c3ccco3)nc2c1	22.8	17.4	31.6	16.6	-15.5
CCCn1cnc2c(c1=O)c1nc3ccccc3nc1n2Cc1ccccc1OC	nt	nt	3.0	nt	nt
COc1ccc(N=Nc2cc(OC)c(N)cc2OC)cc1	3.5	-3.3	nt	-0.4	nt
O=C(NC(c1ccccc1)c1cc(Cl)c2cccnc2c1O)c1cccnc1 (configuration not stated)	nt	nt	92.2*	nt	-3.7
NC(=O)N/N=C/c1coc2ccc3ccccc3c2c1=O	-1.9	8.6	16.4	-2.1	334.2*
O=C(NCc1cccc(Cl)c1)C1Cc2c(-c3ccc(Cl)cc3)ccnc2O1 (configuration not stated)	-2.0	nt	nt	32.2	nt
CN(C)c1nc(Cl)nc(N(C#N)CCOc2ccccc2)n1	-3.5	-1.9	113.0*	9.9	nt
Cc1ccc2occ(/C=N/NC(=O)c3ccccc3O)c(=O)c2c1	5.4	11.7	78.8*	9.1	-1.9
O=C(COC(=O)c1ccccc1SCC(=O)N1CCCC1)NC1CCS(=O)(=O)C1 (configuration not stated)	-1.1	-4.7	-4.8	-5.8	-24.5

High-throughput results deposited in PubChem BioAssay by several laboratories.
